Results reported in ChEMBL document CHEMBL4513216, “Probing the Open Global Health Chemical Diversity Library for Multistage-Active Starting Points for Next-Generation Antimalarials” (ACS Infect Dis, 2020).
Out of some 68,000 compounds screened, about 2,700 (4%) showed an effect of 50% or more. The sample as a whole holds a higher share of strong results than the screen did.

tested on: Plasmodium berghei; assay: Screen against P. berghei liver stage (PbLuc), transformed with Luciferase, at 2uM; format: functional, HepG2; conditions: tested at 2 uM

SMILES	INHIBITION [%]
Cc1nc(C(C)C)sc1C(=O)N(C)Cc1cnn(C)c1	-35.11
CN(C(=O)C1CCN(Cc2cnc3ccccn23)CC1)c1ccccc1	4.07
CC(NC(=O)c1cc(=O)n(C)c(=O)n1C)c1ccccc1-n1cccn1 (stereo unspecified)	50.97
Cc1csc(N2CCCN(c3cc(C)nc(C)c3C#N)CC2)n1	-20.21
Cc1c[nH]nc1C1CCN(S(=O)(=O)N(C)C)CC1	20.73
COc1c(CNC2CCN(C(=O)C(C)C)CC2)c(C(C)C)nn1C	11.2
C1CCC(NCC2(N3CCOCC3)CCSC2)C1 (stereo unspecified)	-20.95
CCN(CC(=O)NCCc1nc(C)no1)Cc1ccc(Cl)cc1	-45.29
CCN(C)c1ncc2c(c1C(=O)O)CCN(C1CCOC1)C2 (stereo unspecified)	54.13
CN(CC(N)=O)C(=O)CCCn1ccc2cc(Cl)ccc21	28.42
CCN1CCN(c2ccc(CNC(=O)c3ccc(Cl)o3)cn2)CC1	66.93
CCN(CCC(F)(F)F)S(=O)(=O)c1cccc(F)c1C#N	-46.3
O=C(CN1C(=O)c2ccccc2C1=O)N1CCOC2(CCOCC2)C1	13.46
CC(=O)N1CCC(C(=O)NCCN2CCC(C)CC2)CC1	44.99
COCC1N(C(=O)c2ccco2)C2CCC1(O)CC2 (stereo unspecified)	3.88
O=C(c1ccc2c(c1)OCCCO2)N1CCCC(n2ccnc2)C1 (stereo unspecified)	11.95
CC(CNC(=O)Nc1ccc(F)cc1Br)N1CCOCC1 (stereo unspecified)	74.22
CCc1cc(CNC(=O)N2Cc3ccccc3N(C)CC2C)on1 (stereo unspecified)	61.01
CN(Cc1ccc(F)cc1)C(=O)CN1CCCC(Cn2cncn2)C1 (stereo unspecified)	2.08
Cc1cnn(CC2CCCN2C(=O)c2cccc(-n3ccc(C)n3)c2)c1 (stereo unspecified)	23.42
Cc1cnn(CC2CCCN2C(=O)CCc2ccc3c(c2)OCO3)c1 (stereo unspecified)	-26.45
Cc1n[nH]c(C2CN(CC(=O)NCCc3ccccc3)CCO2)n1 (stereo unspecified)	19.43
Cc1cccc(CN2CCC3(CCC(C(=O)N(C)C)O3)CC2)n1 (stereo unspecified)	58.4
COc1ccc2c(c1)CCCN(C(C)C(=O)NC(N)=O)C2 (stereo unspecified)	6.92
Cc1nc(C)n(CC2CN(c3ccc(C#N)cn3)CCO2)n1 (stereo unspecified)	-16.42
CCC(C)NC(=O)c1cc(S(=O)(=O)N(C)C)c(C)s1 (stereo unspecified)	25.9

SMILES	INHIBITION [%]
O=C(c1ccccc1F)N1CCN(c2ccc(-n3cccc3)nn2)CC1	-17.9
COc1coc(CN2CCCC(CCc3ccc(F)cc3)C2)cc1=O (stereo unspecified)	30.44
COc1ccc(CC(C)(O)CNC(=O)NCc2cccs2)cc1 (stereo unspecified)	45.62
Cn1cc(CN2CCC3(CCN(c4cnn(C)c4)C3=O)C2)cn1 (stereo unspecified)	13.61
O=C(CC1=CCCCC1)N1CCC(Cn2cc(CCO)nn2)CC1	-8.21
O=C(NCC1OCCc2cn(CC3CCOCC3)nc21)c1ccsc1 (stereo unspecified)	-40.44
CC(C)n1nc(CN2CCCC2)c2c1CN(CC1CC1)CC2	-29
CC(C)CCN1C[C@@H]2C[C@H](C(=O)Nc3cccnc3)[C@H](C1)O2	26.76
COCCCN1CC2(CCN(Cc3cc(C(C)C)no3)CC2)CC1=O	-9.78
CC1CCCN(C(=O)Cn2cc(I)cn2)C1 (stereo unspecified)	37.18
CCc1nnc2ccc(N3CCN(S(=O)(=O)c4ccc(C)s4)CC3)nn12	-37.47
COC(=O)c1ccc(S(=O)(=O)N2CCCn3ncnc32)s1	59.68
CCn1ccnc1CN(C)c1nc(-c2ccc(Cl)cc2)nc2c1CNC2	5.28
O=C(c1cc(Cl)c[nH]1)N1CCN(CCc2ccccn2)CC1	-5.61
Cc1noc([C@H]2CC[C@@H]3[C@@H](CCN3S(=O)(=O)C3CC3)O2)n1	1.83
CCc1[nH]ncc1C(=O)N1CCCC(n2cccn2)C1 (stereo unspecified)	2.7
O=C(N1CCCC1)N1CCN(c2ccc(Cl)nn2)C(=O)C1	11.51
O=C(Cc1ccc(CO)cc1)N1CCN(c2ccccc2Cl)C(=O)C1	47.76
CN(C)C(=O)CN1CCC2(CCN(C(=O)N3CCCC3)CC2)C1=O	-4.75
COc1ccc(C2SCC(=O)Nc3n[nH]cc32)c(OC)c1OC (stereo unspecified)	2.66
CC(C)n1ccnc1CN1CCOC(C)(C(=O)N2CCOCC2)C1 (stereo unspecified)	13.58
COc1ncccc1-c1nc(-c2ccccn2)nn1C1CCS(=O)(=O)C1 (stereo unspecified)	19.12
CCc1ncncc1C(=O)NCCNS(=O)(=O)c1ccccc1	48.68
O=C(OC1CCC1)c1ncccc1OCC(F)(F)F	21.72
Cc1oc(C(=O)O)cc1S(=O)(=O)Nc1cc(Cl)ccc1F	16.64
Cn1cnnc1S(=O)(=O)C1CCN(S(=O)(=O)c2ccccc2F)CC1	-8.91

SMILES	INHIBITION [%]
COCCC(=O)N1CCc2cc(Cl)cc(Cl)c2C1	-10.6
CCN(Cc1ccccc1)C(=O)CN1CCOC(Cn2cncn2)C1 (stereo unspecified)	32.41
CN(C)C(=O)c1ccc2ccc(N3CCN(CC4CC4)CC3)n2c1	19.96
Cn1nccc1-c1nc2c(cc1C(=O)O)CCN(C(=O)C1CC1)CC2	-28.2
COCc1nc(C(=O)NS(=O)(=O)c2ccc(Cl)cc2F)cs1	-7.88
Cc1nc(C)n(CC2CN(CCc3ccccc3Cl)CCO2)n1 (stereo unspecified)	-7.08
Cn1cc(N2CCC3(CCCN(Cc4ccc(F)cc4)C3)C2=O)cn1 (stereo unspecified)	51.26
CCN1CC(C(=O)N(C)Cc2ccon2)CC1=O (stereo unspecified)	-26.32
CS(=O)(=O)NC(=O)c1ccn(-c2ccccc2Cl)n1	-61.69
CC(C)CN1CCCC1c1ccc(C(=O)Nc2cn(C)nn2)s1 (stereo unspecified)	-28.11
c1ccc(-c2nnc(N3CCCC4(CCOC4)C3)s2)cc1 (stereo unspecified)	-21.39
O=C(c1cccc(S(=O)(=O)NCCCn2cccn2)c1)N1CCOCC1	30.8
CN(C)C(C(=O)N1CCC(N2CCSCC2)CC1)c1ccccc1F (stereo unspecified)	4.18
CCN(Cc1ccncc1)CC1(O)CCN(C(=O)c2cnn(C)c2)C1 (stereo unspecified)	52.82
CC(C)(C)CC(=O)N1CC[C@@H]2[C@H](CC1)N(S(C)(=O)=O)CCS2(=O)=O	-16.93
CC(C(=O)NCCOc1cccc(Cl)c1)n1cncn1 (stereo unspecified)	56.67
Cn1ncc2c(=O)[nH]c(CN(Cc3ccco3)C3CC3)nc21	5.09
Cc1cccc(CN2CCCCC23CCNC3)n1 (stereo unspecified)	22.16
Cc1ccc(N2CCCC(N(C)c3ncnc4c3CCC4)C2)nn1 (stereo unspecified)	-28.33
c1cnnc(N2CCCC2CNCc2ccsc2)c1 (stereo unspecified)	54.85
Cn1cccc1C(=O)N1CCC2(CC1)CC(N1CCOCC1)C2	35.89
Cn1ncc(N2CCOC(CCNC(=O)NC(C)(C)C)C2)cc1=O (stereo unspecified)	39.32
Cc1cccc(CN2CCCC2c2cccc(CCC(=O)O)n2)c1 (stereo unspecified)	-46.81
O=C1N(CC2CC2)CCC12CCCN(c1ncc(F)cn1)C2 (stereo unspecified)	-14.61
COCC1Cn2nnc(-c3cnn(C)c3)c2CN1Cc1ccc(C)o1 (stereo unspecified)	56.76
CC(C)COC[C@@H]1CC[C@H]2[C@H](CCN2C(=O)c2ccncc2F)O1	31.08

SMILES	INHIBITION [%]
CCCS(=O)(=O)N1CC[C@H]2O[C@@H](c3nc(C)no3)CC[C@H]21	-71.5
O=C1NCC(C(=O)Nc2ncc(Cc3ccccc3)s2)N1 (stereo unspecified)	53.98
COCCOc1ccccc1C(=O)NCCN(C)C(C)C	27.5
O=C(C1CCC2(CCN(c3nncs3)CC2)CO1)N1CCCC1 (stereo unspecified)	-38.48
O=c1[nH]nc(C2CC2)n1-c1cccc(Cl)c1	-21.72
O=C(Cc1cccs1)NCC1(O)CCc2ccccc2C1 (stereo unspecified)	24.6
CNS(=O)(=O)c1cccc(CNC(=O)c2cnn(C)c2C)c1	-2.2
O=S(=O)(NCC1(O)CCCC1)c1ccccc1Br	32.07
O=C(c1ccoc1)N1CC[C@H]2C[C@@H](c3ccncn3)O[C@@H]2C1	43.71
CSc1ncccc1C(=O)NCc1ccc(N(C)C)cc1	10.65
CC(=O)N1CCC2(CC1)CN(C)C(=O)C[C@H]2C(F)(F)F	64.92
COc1ncccc1CN1CCC2(CC1)CC(OCC1CC1)CO2 (stereo unspecified)	-23.93
O=C(NCCc1ccncc1)c1ccc(N2CCOCC2)cc1	68.9
CC(C(=O)N1CCn2cncc2C1)N1CCCC1 (stereo unspecified)	17.2
O=C(C1CCCCO1)N1CCc2ncnc(NCc3ccon3)c2CC1 (stereo unspecified)	59.58
CN(Cc1cccnc1)C[C@H]1OC[C@@H]2CCN(C(=O)C3CC3)C[C@@H]21	8.62
Cc1ccc(C(=O)N(Cc2ccc(F)cc2)C2CC2)c(=O)[nH]1	27.33
COC[C@]12COC[C@H]1CN(C(=O)C1CC(F)(F)C1)C2	-22.65
CCc1n[nH]c(C2CN(C(=O)c3ccc(Cl)cn3)CCO2)n1 (stereo unspecified)	22.69
CCc1ncc(C(=O)NCCNc2ccncc2)s1	-23
COc1cc(C2c3c(n[nH]c3C)N=C3COC(=O)C32)cc(Br)c1O (stereo unspecified)	37.18
Cc1ocnc1C(=O)N(C)[C@@H]1CC[C@@H](Oc2ccccc2)[C@@H]1O	67.27
CC(Cc1c(F)cccc1F)NC(=O)CN(CC(N)=O)C(C)C (stereo unspecified)	58.53
